Data from publication PMC4552634, “A New Set of Chemical Starting Points with Plasmodium falciparum Transmission-Blocking Potential for Antimalarial Drug Discovery” (PLoS ONE, 2015).
Out of some 13,000 compounds screened, about 3,200 (25%) showed an effect of 50% or more. Some of the results follow.

Test system: P. falciparum stage V gametocytes
Design: BacTiter-Glo ATP luminescence viability of purified stage V gametocytes in 384-well plates, per cent inhibition versus DMSO
Details: 48 h, 5 µM; inhibitor

| SMILES | % Inhibition |
| --- | --- |
| Cc1noc(C)c1-c1cccc(CNCc2ccc(-c3ccc(-c4nc5cc(C(F)(F)F)ccc5[nH]4)s3)cc2)c1.O=C(O)C(F)(F)F [TCMDC-133062] | 33.98% |
| O=c1[nH]c2c(c(O)c1[N+](=O)[O-])CCC2 [TCMDC-131385] | -1.405% |
| COc1ccc(-c2cnc3ccc(NCCCO)nn23)cc1OC [TCMDC-136683] | 53.42% |
| COc1ccc2nccc([C@@H](O)CN3CCC(NCc4ccc5c(c4)NC(=O)CS5)CC3)c2c1 [TCMDC-141058] | 3.469% |
| CC(=O)c1c(C)[nH]c(C(=O)Nc2ccc(-c3nc4ccc(C)cc4s3)cc2)c1C [TCMDC-124493] | 55.35% |
| CN1CC[C@@H](Oc2cc(CNC(=O)c3ccc(-c4ccc(Cl)cc4)s3)ccc2C(F)(F)F)C1 [TCMDC-136151] | -38.31% |
| COc1nc2c(CCN3CC[C@H](NCc4cc(C#N)c5c(c4)OCCO5)[C@H](O)C3)ccnc2cc1F [TCMDC-135968] | 5.29% |
| O=C(Nc1cccc([N+](=O)[O-])c1)N(Cc1ccc(Cl)c(Cl)c1)C1CCNCC1 [TCMDC-141400] | 39.3% |
| COc1cc2nc(C)nc(Nc3ccc(Cc4ccccc4)cc3)c2cc1OC [TCMDC-131941] | 1.462% |
| CCOc1ccc2ccccc2c1C(=O)Nc1cc(C)nn1-c1nc(C)cc(=O)[nH]1 [TCMDC-124946] | -19.22% |
| CC(CN(C)C)C(=O)Nc1cccc(-c2ccc(-c3nc4ccc(F)cc4[nH]3)cc2)c1 (stereo not drawn) [TCMDC-137106] | -31.14% |
| COc1ccc(CCNCc2ccc3nc(N)cc(C)c3c2)cc1 [TCMDC-138093] | 96.45% |
| CCc1ccccc1OCCCON1C(N)=NC(N)=NC1(C)C [TCMDC-131305] | 3.059% |
| CCCCN1CCN(c2cc(NS(=O)(=O)c3ccc(C(=O)Nc4ccc(C(F)(F)F)cc4)cc3)ccc2OC)CC1 [TCMDC-141777] | -10.1% |
| Cc1cccc2[nH]c(-c3cccc(-c4cccc(NC(=O)CN5CCN(C)CC5)c4)c3)nc12 [TCMDC-136982] | 18.86% |
| CNC(=O)NC1CCN(Cc2c(-c3cccs3)nc3ccccc3c2C(=O)N[C@@H](C)C2CCCCC2)CC1 [TCMDC-141689] | 58% |
| CN(C(=O)C1(c2ccc(Cl)cc2)CC1)C1CCN(CCCCCNC(=O)/C=C/c2ccc(Cl)c(Cl)c2)CC1 [TCMDC-139987] | -12.99% |
| COc1ccc(NC(=O)c2ccc(C=Cc3ccc(C(F)(F)F)cc3)cc2)cc1N1CCN(C)CC1 [TCMDC-138674] | 15.84% |
| CC(CO)(CO)NCc1cc2c3ccccc3c(CNC(C)(CO)CO)cc2c2ccccc12 [TCMDC-137752] | 88.47% |
| CS(=O)(=O)c1ccc(-n2nc(C(F)(F)F)cc2-c2ccc(C=NOCC(=O)O)o2)cc1 [TCMDC-132015] | -3.43% |
| Cc1cc(N2CCCCC2)nc2ccc(NC(=O)c3cc(=O)c4ccccc4o3)cc12 [TCMDC-123602] | 13.04% |

| SMILES | % Inhibition |
| --- | --- |
| O=C(/C=C/c1ccc(C(F)(F)F)cc1)NCCCCCN1CCC(c2c[nH]c3ccccc23)CC1 [TCMDC-139209] | 23.24% |
| Cc1ccc(NC(=O)Nc2ccccc2)cc1-c1ccc(C(=O)Nc2ccncc2)cc1 [TCMDC-133701] | -4.063% |
| COc1ccc(-c2ccc(NC(=O)c3cccc(C#N)c3)cc2)cc1CN(C)C [TCMDC-133333] | 10.09% |
| O=C(N[C@@H](Cc1ccccc1)C(=O)NCc1cccc2ccccc12)c1ccc(O)c(-c2ccc(Cl)c(Cl)c2)c1 [TCMDC-140877] | 23.34% |
| O=C(/C=C/c1ccc(Cl)c(Cl)c1)NCCCCCN1CCC(n2c(=O)[nH]c3ccccc32)CC1 [TCMDC-139330] | -42.06% |
| CN(C)CCNC(=O)NC1CN(c2ncnc3cc(-c4ccccc4)sc23)C1 [TCMDC-134388] | -2.865% |
| CC(C)Cn1c(Sc2ccc(C#N)c([N+](=O)[O-])c2)nnc1-c1ccccc1Cl [TCMDC-135609] | 54.29% |
| CC1(C)N=C(N)N=C(N)N1OCCCCOc1ccccc1 [TCMDC-131658] | 4.25% |
| COc1cc2nc(N3CCC(CNC(=O)c4ccc(NC(=O)c5ccc(Cl)cc5)cc4)CC3)nc(N)c2cc1OC [TCMDC-138712] | 79.48% |
| NC(=O)N1CCN(Cc2ccc(Br)cc2)CC1 [TCMDC-137933] | 4.957% |
| CC1(C)CCCN(C(=O)c2cccc(-n3nc(-c4ccc(Cl)cc4)cc3N)c2)C1 [TCMDC-134042] | -38.1% |
| CC(C)C[C@H](NC(=O)c1cc2ccccc2s1)C(=O)N[C@H]1CCN(Cc2ccc(OCCN3CCNCC3)c3ccccc23)C1 [TCMDC-140289] | 107.5% |
| Cc1ccc(NC(=O)c2ccc(CN3CCCN(CCC(C)C)CC3)cc2)cc1C [TCMDC-136443] | -19.3% |
| Cc1cc(Nc2cccc(Cl)c2)nc2ccc(NC(=O)c3ccc(=O)[nH]c3)cc12 [TCMDC-125285] | -92.28% |
| CCc1cn2c3c(cc(C(=O)N[C@@H](Cc4ccccc4)[C@H](O)CN[C@@H](C)CC)cc13)N(C)S(=O)(=O)CC2 [TCMDC-135801] | 46.03% |
| COc1ccc(Nc2nc(NCc3ccc(-n4ccnc4)cc3)cc(-c3ccc(OC)cc3)n2)cc1 [TCMDC-134025] | -3.76% |
| CCCCCCCCn1ccc(=N)cc1 [TCMDC-125630] | 13.04% |
| CS(=O)(=O)CCNCc1nc(-c2ccc3c(Nc4ccc(Oc5ccccn5)cc4)ccnc3c2)cs1 [TCMDC-138438] | -37.4% |
| COCCOCCOCCn1ccc2c3c(N)nc(N)nc3ccc21 [TCMDC-137974] | 22.53% |
| CC(Cc1ccc(NC(=O)c2ccc(CNCCCCc3ccccc3)cc2)cc1)NCCc1cccc(Cl)c1 (stereo not drawn) [TCMDC-139866] | 129.2% |
| O=C(NCCN1CCCC1)c1cccc(-c2ccc(-c3nc4ccc(F)cc4[nH]3)s2)c1 [TCMDC-132318] | 15.45% |

| SMILES | % Inhibition |
| --- | --- |
| COc1ccc(-n2cc(C(=O)c3cc(Br)ccc3O)cc(C#N)c2=O)cc1Cl [TCMDC-124524] | 13.45% |
| N=c1n(CCN2CCCCC2)c2ccccc2n1CC(O)c1ccc(Cl)c(Cl)c1 (centres unmarked) [TCMDC-124064] | 91.16% |
| CN1CCC(COc2ccc(CN3CCC(NC(=O)c4cccc(Cl)c4)CC3)cc2)CC1 [TCMDC-132796] | 95.19% |
| CCC(C)NC(=O)Nc1ccc(-c2cccc(-c3nc4ccc(C(F)(F)F)cc4[nH]3)c2)cc1 (centres unmarked) [TCMDC-133240] | 1.328% |
| COc1ccc(NC(=O)c2ccc3cc4ccccc4cc3c2)cc1N1CCN(C)CC1 [TCMDC-138983] | 82.38% |
| Nc1ncnc2cc(-c3cccc(NC(=O)Nc4ccccc4)c3)sc12 [TCMDC-135255] | -37.99% |
| CCOc1cc(C(=O)Nc2ccc3nc(N(CC)CC)cc(C)c3c2)cc(OCC)c1OCC [TCMDC-124008] | -7.565% |
| c1cc(CN2CCC(CCN3CCCCC3)CC2)cc(-c2cccc(-c3nc4ccccc4[nH]3)c2)c1 [TCMDC-133920] | 106.4% |
| COc1cccc(CCc2c(CCNCCCCCCNCCc3ccccc3)ccc(OC)c2OC)c1 [TCMDC-132105] | 111.5% |
| O=S(=O)(Nc1ccc(CCN2CCC(N3CCCCC3)CC2)cc1)c1ccc2ccccc2c1 [TCMDC-134079] | 52.17% |
| CS(=O)(=O)c1ccc(CNCc2ccc(-c3cccc(-c4nc5ccc(C(F)(F)F)cc5[nH]4)c3)cc2)cc1 [TCMDC-132897] | 17.9% |
| Cn1cccc1CCNCc1ccc(-c2cccc(-c3nc4cc(F)ccc4[nH]3)c2)cc1.O=C(O)C(F)(F)F [TCMDC-132684] | 7.89% |
| Cc1cccc2nc(-c3cccc(-c4cccc(CNCCc5cccn5C)c4)c3)[nH]c12.O=C(O)C(F)(F)F [TCMDC-132685] | -19.68% |
| O=C1Nc2cccc3c2C1(CCCCCN1CC=C(c2c[nH]c4ccccc24)CC1)CCC3 (centres unmarked) [TCMDC-140570] | 20.32% |
| O=C(Nc1ccc(Cl)cc1)c1ccc(CN2CCCN(Cc3ccsc3)CC2)cc1 [TCMDC-136415] | 6.883% |
| CN1CCN(c2ccc(Cl)cc2NC(=O)C2COc3ccccc3O2)CC1 (stereo not drawn) [TCMDC-124321] | 9.444% |
| O=C(Nc1ccc(OC(F)(F)F)cc1)Nc1ccc([N+](=O)[O-])cc1 [TCMDC-123714] | -87.78% |
| Cc1cccc2nc(-c3cccc(-c4ccc(C(=O)NCCc5ccc(O)c(=O)[nH]5)cc4)c3)[nH]c12 [TCMDC-132490] | -25.23% |
| Cc1ccc(F)cc1-c1cc(N2CCCN(C(=O)c3ccc(Br)o3)CC2)ncn1 [TCMDC-125089] | 67.99% |
| CCc1ccc(NC(=O)c2cccc(CN3CCCN(Cc4ccc(OC)cc4)CC3)c2)cc1 [TCMDC-135990] | -23.52% |
